For 21 compounds, Z-AUC, Potency and outcome results are on record in PubChem BioAssay (NCATS).

Inconclusive results are not listed. Activity calls are given as the source filed them. Unless noted, calls come from the whole dose curve; as a rule, active = well fitted curve in the direction sought with a large enough effect; inconclusive = small, poorly fitted or top-dose-only effect, or another doubt; inactive = no such curve, though single readings can be large; an effect the other way counts as inactive or inconclusive.

The nature of test [1]: qHTS drug screen for cell cycle checkpoint inhibitors in PARPi-resistant BRCA-mutant ovarian cancer cell lines. (AID 1963452; calls by dose curve). The settings on record: PEO1/OlaR viability, CellTiter-Glo luminescence, 96 h, stronger effect = lower value. Summed up: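 PEO1, PEO4 and PEO1/OlaR ovarian cancer cells, 600 per well, exposed 96 h at 37C to a dilution series. Viability read by CellTiter-Glo luminescence, normalized to DMSO and empty wells; activity summarized as Z-AUC.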

For test [2], the target named is Nuclear receptor subfamily 1 group I member 2 (Homo sapiens) (UniProt O75469). The test is described as follows: Dual reporter qHTS for agonist of Pregnane X Receptor (hPXR) against the NCATS DSHEA and TCM libraries: Luminescence readout (AID 1920059). Note: potency is the fitted concentration of half-maximal effect. The conditions noted are these: hPXR dual reporter cells, luciferase luminescence agonist; series mostly up to 22 µM. Summed up: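 hPXR-LucHepG2 cells in phenol red-free DMEM with 5% charcoal-stripped FBS, 2000 cells/well, attached 5 h, then exposed 24 h at 37C to compounds; rifampicin as positive agonist control (2.8 nM–92 uM). Luciferase luminescence read.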
Nuclear receptor subfamily 1 group I member 2 (Homo sapiens), sequence (O75469 whole entry, looked up): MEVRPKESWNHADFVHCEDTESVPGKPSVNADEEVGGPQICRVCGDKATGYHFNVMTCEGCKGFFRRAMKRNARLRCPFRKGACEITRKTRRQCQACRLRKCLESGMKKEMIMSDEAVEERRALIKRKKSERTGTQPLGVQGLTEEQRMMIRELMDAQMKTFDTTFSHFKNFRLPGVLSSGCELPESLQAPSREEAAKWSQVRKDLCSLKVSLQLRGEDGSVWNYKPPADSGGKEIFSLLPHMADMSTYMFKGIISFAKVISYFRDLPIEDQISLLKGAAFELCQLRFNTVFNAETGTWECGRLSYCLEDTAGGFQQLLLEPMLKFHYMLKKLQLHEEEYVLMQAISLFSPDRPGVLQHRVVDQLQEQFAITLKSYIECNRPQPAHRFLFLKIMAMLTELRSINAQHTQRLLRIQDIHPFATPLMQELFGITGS

Test [3] shares this target. The test is described as follows: Dual reporter qHTS for antagonist of Pregnane X Receptor (hPXR) against the NCATS DSHEA and TCM libraries: Luminescence Readout (AID 1920060).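 Note: HepG2 cells carrying hPXR luciferase reporter stimulated with rifampicin at 2 µM; 0% is about no effect.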 The settings on record: hPXR dual reporter cells, luciferase luminescence, antagonist mode; series mostly up to 40 µM. Summed up:
(§1)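 Antagonist mode: rifampicin 2 uM final co-added with compounds to hPXR-LucHepG2 cells for 24 h at 37C. Viability by CellTiter-Fluor, Ex/Em 405/540 nm, 1 h; reporter by ONE-Glo luminescence.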
For orientation: In qHTS, concentration-response curves come from the screen itself.

Test [4] in a line: Dual reporter qHTS for antagonist of Pregnane X Receptor (hPXR) against the NCATS DSHEA and TCM libraries: Fluorescence Readout (AID 1920061). Note: 0% is about no effect. The settings on record: PXR dual reporter cells, antagonist mode; series mostly up to 40 µM. Summed up:
as §1

The nature of test [5]: qHTS profiling for inhibitors of Plasmodium falciparum proliferation (AID 504749).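 Note: 0% = DMSO vehicle and full inhibition = artemisinin control; nearly all actives have a fitted effect of over 60% in size.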 The conditions noted are these: P. falciparum in erythrocytes, SYBR Green DNA, 72 h; series mostly up to 28.7 µM. The gist of the method:
(§2)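 Quantitative HTS: compounds pinned into medium, infected erythrocytes added (0.3% parasitemia, 2.5% hematocrit), 72 h culture at 37 C under 5% CO2. Saponin/Triton lysis with SYBR Green I, overnight RT, then fluorescence read.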

A further test deals with 3D7. The test is described as above. The conditions noted are these: P. falciparum in erythrocytes, SYBR Green DNA, 72 h; series mostly up to 28.7 µM. The gist of the method: as §2
Another test relates to 7G8. Described as above. The conditions noted are these: P. falciparum in erythrocytes, SYBR Green DNA, 72 h; series mostly up to 28.7 µM. The gist of the method: as §2
A further test concerns AA1029. The test is described as above. The settings on record: P. falciparum in erythrocytes, SYBR Green DNA, 72 h; series mostly up to 28.7 µM. Summed up:
as §2

A further test relates to AS120. The test is described as above. The settings on record: P. falciparum in erythrocytes, SYBR Green DNA, 72 h; series mostly up to 28.7 µM. The gist of the method: as §2
The subject of the next test is ATS189. The description is as above. The settings on record: P. falciparum in erythrocytes, SYBR Green DNA, 72 h; series mostly up to 28.7 µM. Summed up:
as §2

For the next test, the system named is ATS95. The description is as above. The settings on record: P. falciparum in erythrocytes, SYBR Green DNA, 72 h; series mostly up to 28.7 µM. Summed up: as §2
In a further test the test system is C2A. The description is as above. The conditions noted are these: P. falciparum in erythrocytes, SYBR Green DNA, 72 h; series mostly up to 28.7 µM. The gist of the method:
as §2

In another test the test system is CP185. Described as above. The settings on record: P. falciparum in erythrocytes, SYBR Green DNA, 72 h; series mostly up to 28.7 µM. The gist of the method: as §2
For a further test, the system named is CP191. Described as above. The conditions noted are these: P. falciparum in erythrocytes, SYBR Green DNA, 72 h; series mostly up to 28.7 µM. The gist of the method:
as §2

For the next test, the system named is CP192. The test is described as above. The conditions noted are these: P. falciparum in erythrocytes, SYBR Green DNA, 72 h; series mostly up to 28.7 µM. Summed up: as §2
The next test concerns CP194. The description is as above. The conditions noted are these: P. falciparum in erythrocytes, SYBR Green DNA, 72 h; series mostly up to 28.7 µM. The gist of the method:
as §2

For a further test, the system named is CP201. Described as above. The conditions noted are these: P. falciparum in erythrocytes, SYBR Green DNA, 72 h; series mostly up to 28.7 µM. Summed up: as §2
The test system of another test is CP203. The description is as above. The conditions noted are these: P. falciparum in erythrocytes, SYBR Green DNA, 72 h; series mostly up to 28.7 µM. Summed up: as §2
The test system of a further test is CP211. The test is described as above. The conditions noted are these: P. falciparum in erythrocytes, SYBR Green DNA, 72 h; series mostly up to 28.7 µM. The gist of the method:
as §2

The next test concerns CP215. The description is as above. The settings on record: P. falciparum in erythrocytes, SYBR Green DNA, 72 h; series mostly up to 28.7 µM. Summed up:
as §2

The mark [6] stands for this setting: measured here: PEO1 parental Z-AUC.

`Cc1ncc(Cl)cc1NCc1ccc(C(=O)NC(CC2CCCC2)C(=O)NC2CC2)s1` (configuration not stated): the Z-AUC in test [1] is -0.347 (inactive); in [1] (setting [6]) it was -0.204; in test [1] (measured here: PEO4 Z-AUC), 0.18.
In the same order, the values of `CNc1nc(C)nc(N[C@H]2CCC[C@@H](C(=O)NCc3ccc(C#N)cc3C(F)(F)F)C2)n1` are -0.0725 (inactive), 0.695 and 1.22.
In the same order, the values of `COCCCc1sc(-c2ccccc2)nc1C(=O)Nc1ccccc1-c1nc2cc(CN3CCCC3)cnc2s1` are 0.0751 (inactive), -0.146 and 0.43.
The corresponding values for `CCC(CC)CC1(C(=O)Nc2ccccc2SC(=O)C(C)C)CCCCC1` are -0.732 (inactive), -0.887 and -0.923.
Turning to `N#Cc1ccc(C2CCCc3cncn32)cc1` (configuration not stated), the Z-AUC in [1] was 0.659 (inactive); in [1] (setting [6]), 0.67; in test [1] (measured here: PEO4 Z-AUC), 0.567.
On to `CC(=O)O[C@@H]1C[C@@H](C)[C@](O)(CCC2=CC(=O)OC2)[C@@]2(C)CCCC(C)(C)C12` (some centres not stated), for which, in [2], the Potency is 12.6 µM (active). The outcome in [3] and in test [4] was inactive.
Turning to `Cc1nc(-c2cccnc2)sc1C(=O)Nc1ccccc1-c1cn2c(CN3CCOCC3)csc2n1`, the Z-AUC is 0.405 (inactive) in [1], -0.0743 in test [1] (setting [6]) and 0.19 in test [1] (measured here: PEO4 Z-AUC).
In the case of `Cc1ncc(NC(=O)c2ccc(CN3CCN(C)CC3)c(C(F)(F)F)c2)cc1Nc1nccc(-c2cccnc2)n1`, the Z-AUC was 0.889 (inactive) in test [1], -0.0515 in [1] (setting [6]) and -0.0456 in test [1] (measured here: PEO4 Z-AUC).
With `O=C(COCC(=O)N1CCN(C(c2ccccc2)c2ccccc2)CC1)Nc1ccc(Cl)cc1C(=O)O`, the Z-AUC in test [1] was 1.8 (inactive); in test [1] (setting [6]) it was 1.44; in test [1] (measured here: PEO4 Z-AUC) it was 1.34.
`CCOC(=O)C(CCc1ccccc1)NC(C)C(=O)N1Cc2ccccc2CC1C(=O)O` (configuration not stated): the compound was classed as inactive (in test [5]; with 3D7; in the test with 7G8; in the test with AA1029; with AS120; in the test with ATS189). For the same compound, the compound was called inactive with ATS95, with C2A, in the test with CP185, in the test with CP191, in the test on CP192 and with CP194. Besides, the outcome in the test on CP201, with CP203, in the test with CP211 and in the test on CP215 was inactive.
In the case of `COc1ccc2[nH]c(S(=O)Cc3ncc(C)c(OC)c3C)nc2c1` (configuration not stated), the Z-AUC in test [1] was 0.929 (inactive); in test [1] (setting [6]), 1.11; in test [1] (measured here: PEO4 Z-AUC), 1.24.
For `Cc1c(F)cc(C(=O)NC2CC2)cc1-c1ccc(C(=O)NCC(C)(C)C)cn1`, the Z-AUC was 0.819 (inactive) in test [1], 0.354 in [1] (setting [6]) and 0.681 in [1] (measured here: PEO4 Z-AUC).
In the case of `CCCCOc1nc(N)c2c(n1)N(Cc1cccc(CN3CCCC3)c1)CC(=O)N2`, the values for the Z-AUC in test [1], in test [1] (setting [6]) and in [1] (measured here: PEO4 Z-AUC) were -0.393 (inactive), -0.969 and -0.664, respectively.
In the same order, the values of `N#Cc1cccc(-c2c[nH]c3ncnc(N4CCOCC4)c23)c1` are 0.0885 (inactive), 0.762 and 0.859.
As to `O=C(OCC1=C[C@@H](O)[C@@H]2C=CO[C@@H](O[C@@H]3O[C@H](CO)[C@@H](O)[C@H](O)[C@H]3O)[C@H]12)c1ccc(O)cc1`, in [2], the Potency result is “inactive”. Besides, the compound was called inactive in test [4].
With `N#CN1CCC[C@@H](n2nc(-c3ccc(Oc4ccc(F)cc4F)cc3)c(C(N)=O)c2N)C1`, the Z-AUC in test [1] was -0.296 (inactive); in test [1] (setting [6]), 0.0658; in test [1] (measured here: PEO4 Z-AUC), 0.537.
In the same order, the values of `O=C(O)CC1CCC(c2ccc(-c3ccc(Nc4ccc(C(F)(F)F)nc4)cn3)cc2)CC1` (configuration not stated) are -0.639 (inactive), -0.457 and -0.671.
For `Cn1cc(-c2c[nH]c3ncnc(N4CCOCC4)c23)cn1`, the Z-AUC in [1] is 1.31 (inactive); in [1] (setting [6]), 1.65; in test [1] (measured here: PEO4 Z-AUC) it was 1.56.
Regarding `Nc1ncnc2c1c(COc1cccc(Cl)c1)nn2C1CCOCC1`, the Z-AUC in test [1] was -1.18 (inactive); in test [1] (setting [6]), -0.772; in [1] (measured here: PEO4 Z-AUC), -0.767.
Regarding `CCc1cccc2c3c([nH]c12)[C@@](CC)(CC(=O)O)OCC3`, the result (in test [5]; in the test on 3D7; in the test on 7G8; with AA1029; in the test on AS120; in the test on ATS95) was inactive. Also, the call in the test on C2A, in the test on CP185, in the test with CP191, with CP192, in the test with CP194 and in the test with CP201 was inactive. Moreover, the result in the test on CP203, in the test with CP211 and with CP215 was inactive.
With `CC(C)[C@](O)(c1ccc2cc(OC(F)F)c(OC(F)F)cc2c1)c1cn[nH]n1`, the results for the Z-AUC in test [1], in test [1] (setting [6]) and in test [1] (measured here: PEO4 Z-AUC) were -0.262 (inactive), -0.434 and -0.604, respectively.
